TPT1 inh: C. albicans TPT1 enzyme inhibition | inhibition, % at 5 µM | recombinant caTPT1, FP RNA substrate dephosphorylation | hit rate 0.81% among 300,000;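 active = inhibition above the mean of all tested compounds plus 3 SD, set per screening campaign, cut at about 24% in these data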
Rpn11 inh: inhibitors of human proteasome Rpn11 | O00487 | human 26S proteasome, Ub4-pepOG fluorescence polarization; 20S core pre-blocked with epoxomicin | inhibition, % at 20 µM | hit rate 0.59% among 360,000;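 active = inhibition at 20 µM, scaled to each plate's controls, above about 33%, limit read from the data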
HNF4A DNA FP: change in binding of human HNF4 alpha to DNA; P41235; HNF4a-FITC DNA binding, fluorescence polarization, 1 h; activity change, % at 10 µM; hit rate 0.3% among 360,000; in the data active = activity change above about 30%, passing the limit was not always enough
Target sequence (P41235 whole entry, looked up): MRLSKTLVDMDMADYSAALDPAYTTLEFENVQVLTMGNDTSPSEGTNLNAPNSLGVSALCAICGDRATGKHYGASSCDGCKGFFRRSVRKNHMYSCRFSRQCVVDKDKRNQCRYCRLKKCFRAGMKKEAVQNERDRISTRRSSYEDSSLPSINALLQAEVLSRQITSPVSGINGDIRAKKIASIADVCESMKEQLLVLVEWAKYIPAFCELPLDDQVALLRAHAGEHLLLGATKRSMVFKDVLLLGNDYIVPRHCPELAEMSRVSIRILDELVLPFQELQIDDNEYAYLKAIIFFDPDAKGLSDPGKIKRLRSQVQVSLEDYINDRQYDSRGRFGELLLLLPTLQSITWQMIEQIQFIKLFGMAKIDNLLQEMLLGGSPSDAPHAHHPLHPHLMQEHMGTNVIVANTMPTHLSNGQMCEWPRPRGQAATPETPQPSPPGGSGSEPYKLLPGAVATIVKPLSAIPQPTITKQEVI
Myeloid diff 2: myeloid differentiation induction; AID 624256; calls only at 10 µM; hit rate 1% among 360,000; ER-HoxA9 myeloid progenitors, lysozyme-GFP differentiation, flow cytometry;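 active = normalized GFP-positive differentiation at or above the plate's own cutoff, the solvent-only control mean plus 3 SD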;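 also: cells exposed to compound for four days before flow analysis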
Myeloid diff CP1: myeloid differentiation induction; hit rate 2% among 2,300; AID 651706; calls only; ER-HoxA9 myeloid progenitors, GFP/Mac1 double-positive flow; shares compounds with Myeloid diff 2;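 active = share of green or green-and-red cells above 9 and 9% in run 1 or 4 and 3% in run 2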
GFP autofluor: counter-screen for myeloid differentiation promoters: compound fluorescence; shares compounds with Myeloid diff 2; ER-HoxA9 myeloid progenitors, no estrogen, GFP autofluorescence flow cytometry; vehicle wells 0%, positive control 100%; fluorescence response, % (concentration not given with the values); hit rate 7.4% among 2,300;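 active = over 5% cells positive for green fluorescent reporter, or over 2% positive for both it and APC stain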
Large screens that a line does not name were inactive (follow-up assays come after a bar, where shown). An excerpt weighted towards active compounds, which were near 2.1% of everything screened.

CCCCNC(=O)c1onc(CSc2ccc(F)cc2)c1C(=O)O	Myeloid diff 2 active | Myeloid diff CP1 inactive | GFP autofluor inactive
Oc1ccccc1N=Cc1ccc[nH]1	Myeloid diff 2 active | Myeloid diff CP1 inactive | GFP autofluor inactive
CC(C)C/C(O)=C/c1nc2cc(Cl)ccc2oc1=O	none | Myeloid diff CP1 inactive | GFP autofluor inactive
CC(C)c1ccc(C(=O)N2CCCCC2c2cc(C(=O)Nc3ccncc3)no2)cc1 (stereo not given)	none (no result: TPT1 inh)
O=C(CCC(=O)N(CC(=O)NC1CCCC1)Cc1ccccc1Cl)Nc1nccs1	none
CC1(C)Cc2c(c(N3CCOCC3)nc3sc(C(=O)Nc4ccc(Cl)cc4)c(N)c23)CO1	none
CCCN1C(=O)c2cccc3c(N4CCCCC4)ccc(c23)C1=O	Myeloid diff 2 active | Myeloid diff CP1 inactive | GFP autofluor inactive
N=c1c2c3c(sc2nc2n1CCC2)CCCC3	none
CC(C)(C)C(=O)Nc1cc(NC(=O)C(C)(C)C)cc(C(=O)NNC(=O)c2ccncc2)c1	Myeloid diff 2 active | Myeloid diff CP1 inactive | GFP autofluor inactive
CC(C1CC2CCC1C2)n1c(-c2cccs2)n[nH]c1=S (stereo not given)	none
CCCN1CCC(N2CCN(c3cccc(C(F)(F)F)c3)CC2)CC1	Myeloid diff 2 active | Myeloid diff CP1 inactive | GFP autofluor inactive
Cc1cc(C(=O)Nc2ccc3nc(C)sc3c2)c2ccccc2n1	none
Cc1cn(CC(=O)N2CCN(c3ccccn3)CC2)c(=O)[nH]c1=O	none (no result: TPT1 inh)
COc1cccc(/C=C2\SC(=S)N(NC(=O)c3ccncc3)C2=O)c1	none
O=C(Nc1cccc(C(F)(F)F)c1)Nn1cnnc1	none (no result: TPT1 inh)
CCc1ccc(CNC(=O)C2Cc3cc(S(=O)(=O)N4CCCC4)ccc3N2C(C)=O)cc1 (stereo not given)	none
CCc1nc2ccc(C(=O)Nc3cccc(OCC(=O)N(C)C)c3)cn2c1N(C)Cc1ccc(OC)cc1	none (no result: TPT1 inh)
COc1cccc(C(=O)NC(=S)Nc2ccccc2N2CCCCC2)c1	Myeloid diff 2 active | Myeloid diff CP1 inactive | GFP autofluor inactive
CCNC(=O)/C(C#N)=C/c1c(N(Cc2ccccc2)Cc2ccccc2)nc2ccccn2c1=O	Myeloid diff 2 active | Myeloid diff CP1 inactive | GFP autofluor inactive
CCOC(=O)[C@]12CCCC=C1N(Cc1ccc(Cl)cc1Cl)C(=O)[C@H](CC(=O)NCC13CC4CC(CC(C4)C1)C3)C2	none (no result: TPT1 inh, Rpn11 inh)
Cc1cc(=O)n2c3ccccc3n(CC(O)CN3CCCCC3)c2c1C#N (stereo not given)	Myeloid diff 2 active | Myeloid diff CP1 inactive | GFP autofluor inactive
COc1cc(C)nc(NS(=O)(=O)c2ccc(C)cc2)n1	none | Myeloid diff CP1 inactive | GFP autofluor inactive
Cc1ccc(C(=O)C2CCN(C(=S)NCCCOC(C)C)CC2)cc1	none
O=C(COC(=O)c1cccs1)NCc1ccc2c(c1)OCO2	Myeloid diff 2 active | Myeloid diff CP1 inactive | GFP autofluor inactive
C=CC[C@H](CC(=O)NCCO)C(=O)N[C@H](COC(=O)[C@H](CC=C)CC(=O)OC(C)(C)C)c1ccccc1	none (no result: TPT1 inh)
O=[N+]([O-])c1ccc(NNS(=O)(=O)c2cc(Cl)ccc2Cl)nc1	none (no result: TPT1 inh)
CC(/C=N/NC(=O)CSc1n[nH]c(=O)[nH]c1=O)=C\c1ccccc1	none | Myeloid diff CP1 inactive | GFP autofluor inactive
O=C(NCCCN1CCOCC1)C(C(=O)NCCCN1CCOCC1)c1ncc(C(F)(F)F)cc1Cl	none
N#Cc1cccc(C(=O)C(=O)N2CCCN(Cc3ccc(F)cc3)CC2)c1	none (no result: TPT1 inh, Rpn11 inh)
O=C(NCc1ccco1)C(=O)NCC(c1ccco1)N1CCOCC1 (stereo not given)	none
CC(C)n1cc(CN2CCC(C(=O)Nc3cccc(-c4cccc(Cl)c4)c3)CC2)cn1	Myeloid diff 2 active | Myeloid diff CP1 inactive | GFP autofluor inactive
COc1ccc(C(=O)NC2CCSc3ccccc32)cc1S(=O)(=O)N1CCOCC1 (stereo not given)	none
COc1ccc(/C=C2\SC(=S)N(NS(=O)(=O)c3ccc(C)cc3)C2=O)c(OC)c1	none | Myeloid diff CP1 inactive | GFP autofluor inactive
CCOC(=O)c1c(C)oc2ccc(NS(=O)(=O)c3cccs3)cc12	none (no result: Myeloid diff 2) | Myeloid diff CP1 inactive | GFP autofluor inactive
CSc1ccc(CN(C)C(=O)c2cc3ccccc3o2)cc1	none
NC1=NC(=O)/C(=C\c2ccco2)S1	none
Cc1ccc(S(=O)(=O)N2CCCCC2CCNC(=O)C(=O)NCc2cccnc2)cc1 (stereo not given)	Myeloid diff 2 active | Myeloid diff CP1 inactive | GFP autofluor inactive
CC(=O)Nc1nc(-c2ccccc2)nc(-c2ccccc2OC(C)=O)n1	Myeloid diff 2 active | Myeloid diff CP1 inactive | GFP autofluor inactive
Cc1ccc(/C=N/c2sc(Cc3ccccc3)c(C)c2C(N)=O)o1	none | Myeloid diff CP1 inactive | GFP autofluor inactive
Cc1ccc(S(=O)(=O)Nc2ccc(-c3nnc(SCC#N)n3C)cc2)cc1	Myeloid diff 2 active | Myeloid diff CP1 inactive | GFP autofluor inactive
Fc1cccc(Cl)c1Cn1ncc2ccccc21	none (no result: TPT1 inh)
S=C(c1cn(Cc2ccc(Br)cc2)c2ccccc12)N1CCOCC1	none | Myeloid diff CP1 inactive | GFP autofluor inactive
Cc1cccc(OCCCC(=O)O)c1C	none
O=c1[nH]c(/C=C2\C=Nc3ccccc32)c(O)n1Cc1ccccc1F	none | Myeloid diff CP1 inactive | GFP autofluor inactive
CCOC(=O)c1c(C)[nH]c(C(=O)COC(=O)c2ccc(F)c(S(=O)(=O)N3CCOCC3)c2)c1C	Myeloid diff 2 active | Myeloid diff CP1 inactive | GFP autofluor inactive
NNC(=O)c1ccc(CSc2cccc3cccnc23)cc1	none | Myeloid diff CP1 inactive | GFP autofluor inactive
N#Cc1cc(Sc2ccccn2)c(Sc2ccccn2)cc1C#N	Myeloid diff 2 inconclusive
Cc1ccccc1Cn1c(CN2CCN(c3ccc(F)cc3)CC2)nc2c1c(=O)n(C)c(=O)n2C	none (no result: Rpn11 inh, HNF4A DNA FP, Myeloid diff 2)
COc1cccc(NCc2cc3c(C(C)(C)C)nn(-c4ccccc4)c3[nH]c2=O)c1	Myeloid diff 2 active | Myeloid diff CP1 inactive | GFP autofluor inactive
O=C(Cn1c(=O)[nH]c2ccsc2c1=O)NC1CCCCC1	Myeloid diff 2 active | Myeloid diff CP1 inactive | GFP autofluor inactive
N#Cc1c(N)nc(SCc2ccccn2)c(C#N)c1-c1cccs1	none | Myeloid diff CP1 inactive | GFP autofluor inactive
Cc1cc(C)n2nc(CNS(=O)(=O)c3ccc(F)c(C)c3)nc2n1	none
Cn1c(=O)c2ccccc2n(Cc2ccccc2Cl)c1=O	none | Myeloid diff CP1 inactive | GFP autofluor inactive
Cc1cccc(C(O)c2cnc(C)n2Cc2ccccc2)c1 (stereo not given)	none (no result: TPT1 inh)
Cc1cccc2cc(C#N)c(SCC(=O)N3CC(=O)Nc4ccccc43)nc12	Myeloid diff 2 inconclusive
COC(=O)[C@@]12C[C@@H](CC(=O)N3CCCC3)C(=O)N(Cc3cccc4ccccc34)C1=CCC(C)(C)C2	none (no result: TPT1 inh, Rpn11 inh)
COc1cc2c(=O)n(Cc3ccccc3)c(=O)n(CC(=O)NCCc3ccccc3)c2cc1OC	Myeloid diff 2 active | Myeloid diff CP1 inactive | GFP autofluor inactive
N#Cc1ccccc1S(=O)(=O)N1CCN(C(=O)C2CCCC2)CC1	none
CCCN(CC(=O)Nc1ccccc1OC)C(=O)CN1C(=O)NC2(CCCCC2)C1=O	Myeloid diff 2 active (no result: TPT1 inh) | Myeloid diff CP1 inactive | GFP autofluor inactive
CCOc1ccc(/C=N/NC(=O)c2ccccc2Cl)cc1CN1CC2CC(C1)c1cccc(=O)n1C2 (stereo not given)	none (no result: TPT1 inh) | Myeloid diff CP1 inactive | GFP autofluor inactive
COc1cc(C(=O)NCC(c2ccccc2)N(C)C)ccc1OCc1c(C)noc1C (stereo not given)	none (no result: TPT1 inh)

Source: PubChem BioAssay (several laboratories)
